# Source: PubChem
# AmpC no deterg – qHTS Inhibitors of AmpC Beta-Lactamase (assay without detergent). P00811. AmpC nitrocefin hydrolysis, absorbance 480 nm, 0.0001% Triton. Potency, µM (titrated, usually from 57.1 µM), for inactives: top-dose activity change, negative = inhibition, usual class: inhibitors. hit rate 0.52% among 330,000. AID 485341, 2010;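 further: potency means the concentration at half of the fitted maximal effect; plate controls were no compound for no effect and no enzyme for full effect; nearly all actives have a fitted effect of over 20% in size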
# Target sequence (P00811 whole entry, looked up): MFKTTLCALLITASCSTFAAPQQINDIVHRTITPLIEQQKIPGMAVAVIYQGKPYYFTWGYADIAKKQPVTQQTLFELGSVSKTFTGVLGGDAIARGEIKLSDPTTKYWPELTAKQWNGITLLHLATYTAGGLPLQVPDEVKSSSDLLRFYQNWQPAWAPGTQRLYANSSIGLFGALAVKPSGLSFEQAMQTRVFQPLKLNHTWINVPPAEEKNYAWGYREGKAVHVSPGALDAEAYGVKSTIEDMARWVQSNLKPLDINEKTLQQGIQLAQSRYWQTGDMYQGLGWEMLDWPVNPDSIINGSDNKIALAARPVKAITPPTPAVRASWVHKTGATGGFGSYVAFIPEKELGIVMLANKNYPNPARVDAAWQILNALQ
#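 20 mM phosphate pH 7.0 + 0.01% (detergent screen) or 0.0001% Triton X-100; 5.3 nM AmpC reagent; cpd preinc 15 min RT; nitrocefin (800 uM stock) to start; A480 q20 s × 4 min; Activity was normalised to no-enzyme and no-compound control wells.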
# AmpC detergent – qHTS Inhibitors of AmpC Beta-Lactamase (assay with detergent); P00811; AmpC hydrolysis of nitrocefin, absorbance 480 nm, 0.01% Triton; Potency, µM (series often up to 114 µM), for the others: at the highest dose activity change, negative = inhibition, actives largely listed as inhibitors; hit rate 0.041% among 370,000; AID 485294, 2010;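 further: potency means the concentration at half of the fitted maximal effect; 0% = no-compound wells and -100% = no-enzyme wells; nearly all actives have a fitted effect of over 25% in size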
#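 AmpC (5.3 nM in the dispensed reagent) in 20 mM phosphate pH 7.0 with 0.01% (detergent screen) or 0.0001% Triton X-100 was preincubated with compounds for 15 min at room temperature. Nitrocefin was then added from an 800 uM solution, and hydrolysis was followed at 480 nm.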
# NS1 function inh – qHTS Assay for Inhibitors of Influenza NS1 Protein Function | AID 2326, 2010 | hit rate 0.4% among 270,000 | Potency, µM (highest dose often 46.1 µM), inactives show at the highest dose activity, positive = more growth; calls by dose curve; further: potency means the concentration at half of the fitted maximal effect; actives are rising curves; nearly all actives have a fitted effect of over 50% in size
#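 Growth recovery, yeast-based: influenza A NS1 expressed in S. cerevisiae causes slow growth, and suppressors are detected by OD600. The parent strain without NS1 is used as positive control.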
# CHX counter – Cycloheximide Counterscreen for Small Molecule Inhibitors of Shiga Toxin | max response, % | AID 2314, 2010 | cell reporter, cycloheximide protein synthesis inhibition counterscreen | hit rate 12% among 300,000; in the data active means max response mostly above about 13%, no sharp cut-off; inactive means mostly below about 14%; further: read at 38.3 µM for the half of the compounds with a filed dose; 0% is about no effect
# Shiga toxin inh – A qHTS for Small Molecule Inhibitors of Shiga Toxin; inhibition, % at 38.7 µM; Vero cells, Shiga toxin protein synthesis inhibition reporter; hit rate 9.2% among 290,000; in the data active means inhibition mostly above about 28%, no sharp cut-off; inactive means mostly below about 43%; further: 0% is about no effect
# The depositor's hits bear a star; i = inactive; ? = inconclusive; . = no result shown; + = active, no number; [ ] = remark or other dose. The sample as a whole holds a higher share of hits than the screen did. Unless noted, the call rests on the fitted dose curve; in most records, active means well fitted curve in the direction sought with a large enough effect; inconclusive means small, poorly fitted or top-dose-only effect, or another doubt; inactive means no such curve, though single readings can be large; an effect the other way counts as inactive or inconclusive.
SMILES,AmpC no deterg,AmpC detergent,NS1 function inh,CHX counter,Shiga toxin inh
O=C(Cc1cccs1)N/N=C\c1ccc(O)cc1,-38%,-4%,.,32*,51*
CCCOC(=O)c1ccc(NC(=O)c2ccoc2C)cc1,-24%,-4%,3%,41*,88*
CC(=O)c1c(C)n(-c2cccc(Cl)c2)c2ccc(OC(=O)c3ccccc3)cc12,.,9%,.,.,.
CN(CC(=O)Nc1cccc(S(=O)(=O)N(C)C)c1)Cc1ccccc1,-1%,?,6%,23*,28
COc1ccc(OC(C)C(=O)N(C)Cc2nc(-c3cccc(C)c3)no2)cc1 (stereo not drawn),59%,0%,-13%,-3,-3
Cn1c2ccccc2c2cnn(CC(=O)Nc3ccccc3F)c(=O)c21,.,3%,.,.,.
Cc1ccc(NC(=O)CSc2nnc(-c3nnn(-c4ccc(F)cc4)c3C)o2)cc1Br,.,23%,.,.,.
CC1(C)Cc2cccc(Oc3cc(NN4CCCCC4)c([N+](=O)[O-])cc3[N+](=O)[O-])c2O1,-32%,-20%,4%,-2,-8
COc1ccc(Nc2cc(Nc3cccc(OC)c3)ncn2)cc1,-1%,-11%,-3%,54*,56*
COc1cccc(COC(=O)CCNC(=O)c2ccc(Cl)cc2)c1OC,-4%,-9%,.,.,.
Cc1ccc(Nc2nnc(SCC(=O)NCCN3C(=O)CSC3=O)s2)cc1C,1%,2%,3%,15*,+
Cc1ccc(-n2c(=O)c3cccnc3n2CC(=O)Nc2cc(C)cc(C)c2)cc1,.,-3%,.,.,.
COc1cc(C(N)=O)ccc1OCc1ccccc1,.,4%,-6%,24,85
Cc1oc(-c2nc3ccccc3n2C)cc1C(=O)c1ccccc1,-12%,-2%,-80%,27*,+
CCOC(=O)c1c(C)[nH]c(C)c1C(=O)C(Cc1ccccc1)N(C)C (stereo not drawn),-13%,-19%,2%,-3,-8
CC(=O)c1cccc(NCC(=O)Nc2cc(S(=O)(=O)N3CCCCC3)ccc2C)c1,-3%,1%,9%,-2,-6
Cc1ccc(C2CN=NC23CCc2ccccc2C3=O)cc1 (stereo not drawn),-22%,?,-71%,47*,173*
COc1ccc(-c2cc(C(=O)Nc3cccnc3)no2)cc1OC,-7%,-7%,-16%,32*,60*
COc1ccc2c(=O)c3ccccc3oc2c1,-20%,?,-39%,33*,42*
COc1ccc(/C=N/NC(=O)c2ccccc2O)cc1Cn1cc(Cl)cn1,-49%,?,12%,16*,43
O=C(N/N=C/c1ccc(N2CCOCC2)s1)c1ccccc1Cl,-27%,0%,.,34*,109*
COc1cc(-c2nc(-c3ccc4c(c3)-c3ccccc3S4(=O)=O)c(-c3ccccc3)[nH]2)cc(OC)c1O,0%,-1%,?,22*,20
COc1ccc(NC(=O)C/C(C)=N/NC(=O)c2ccccn2)c(OC)c1,47%,3%,-16%,38*,88*
COc1cc(Cl)c(C)cc1NC(=O)CSc1cc(=O)n(C)c2cc(Cl)ccc12,.,0%,.,.,.
Fc1ccc(Nc2nc3nonc3nc2Nc2cccc(C(F)(F)F)c2)cc1,.,21%,.,.,.
SMILES,AmpC no deterg,AmpC detergent,NS1 function inh,CHX counter,Shiga toxin inh
CN(c1ccccc1C(=O)Nc1cccc([N+](=O)[O-])c1)S(C)(=O)=O,-19%,-8%,18%,-3,-4
O=C(NC1CCSc2ccccc21)c1cccc([N+](=O)[O-])c1 (stereo not drawn),-19%,4%,3%,23,48*
CCCC(=O)Nc1ccc(-c2nc3cc(C)c(C)cc3o2)c(O)c1,-18%,9%,2%,32*,52
Clc1ccc(CO/N=C2\CCCc3nonc32)cc1,-57%,-5%,23%,27*,22
COc1ccc(CNc2nc3ccc(C)cc3s2)c(OC)c1OC,44%,?,-50%,15*,41*
Cc1ccc2cc3c(N)c(C(=O)Nc4c(C)[nH]c(=O)[nH]c4=O)sc3nc2c1,-16%,-10%,?,-2,-10
Fc1ccc(/C=N/Nc2ccccn2)cc1,-20%,?,21%,62*,68*
CCOC(=O)c1cc2c(OC)ccc(OC)c2n1CC(=O)c1ccccc1,-11%,0%,-1%,5,4
COc1ccc2c(c1)C(c1ccc(C)cc1)CC(=O)O2 (stereo not drawn),.,.,.,10,i
COc1cccc(/C=N\NC(=O)Cn2nnc3ccccc32)c1O,-38%,5%,3%,27*,76*
